Test results as given in the supplement of paper PMC6555819.

Tests used:
Assay in all cases: PBM binding z-score (relative to random genomic background probes); higher = stronger binding; sequences stand for … in GC…GCGATTGACAGCGTAGAATGAAGG
[1] = test system: FXR:RXRa (NR concentration 270 nM, RXRa partner concentration 90 nM)
Procedure, shortened: (§1)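 Random background probes are the reference for binding z-scores. These scores derive from regression-normalized fluorescence on custom Agilent 4×180K protein-binding microarrays incubated 1 h with ligand-free nuclear receptor dimers. Binding was detected with antibodies against each partner (one per run).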

[2] = test system: LXRa:RXRa (NR concentration 270 nM, RXRa partner concentration 90 nM)
Procedure, shortened: as §1

[3] = test system: LXRa homodimer (NR concentration 270 nM)
Procedure, shortened: as §1

[4] = test system: LXRb:RXRa (NR concentration 270 nM, RXRa partner concentration 90 nM)
Procedure, shortened: as §1

[5] = test system: LXRb homodimer (NR concentration 270 nM)
Procedure, shortened: as §1

[6] = test system: PPARa:RXRa (NR concentration 270 nM, RXRa partner concentration 90 nM)
Procedure, shortened: as §1

[7] = test system: PPARg:RXRa (NR concentration 180 nM, RXRa partner concentration 90 nM)
Procedure, shortened: as §1

[8] = test system: PPARg:RXRa 270nM:90nM, anti-RXR (NR concentration 270 nM, RXRa partner concentration 90 nM)
Procedure, shortened: as §1

[9] = test system: PPARg:RXRa 30nM:10nM, anti-RXR (NR concentration 30 nM, RXRa partner concentration 10 nM)
Procedure, shortened: as §1

[10] = test system: PPARg:RXRa 90nM:30nM, anti-RXR (NR concentration 90 nM, RXRa partner concentration 30 nM)
Procedure, shortened: as §1

[11] = test system: PPARg:RXRa DBDmut IVT, anti-RXR (DBD mutation: RXRa K156A/R161A, NR concentration 270 nM, RXRa partner concentration 90 nM)
Procedure, shortened: as §1

[12] = test system: PPARg:RXRa IVT, anti-PPARg (NR concentration 270 nM, RXRa partner concentration 90 nM)
Procedure, shortened: as §1

[13] = test system: PPARg DBDmut:RXRa IVT, anti-PPARg (DBD mutation: PPARg1 K132A/R137A, NR concentration 270 nM, RXRa partner concentration 90 nM)
Procedure, shortened: as §1

[14] = test system: PPARg DBDmut IVT, anti-PPARg (DBD mutation: PPARg1 K132A/R137A, NR concentration 270 nM)
Procedure, shortened: as §1

[15] = test system: PPARg homodimer (NR concentration 180 nM)
Procedure, shortened: as §1

[16] = test system: PXR:RXRa (NR concentration 270 nM, RXRa partner concentration 90 nM)
Procedure, shortened: as §1

[17] = test system: PXR homodimer (NR concentration 270 nM)
Procedure, shortened: as §1

[18] = test system: RARa:RXR (NR concentration 270 nM, RXRa partner concentration 90 nM)
Procedure, shortened: as §1

[19] = test system: RARa homodimer (NR concentration 270 nM)
Procedure, shortened: as §1

[20] = test system: RARb:RXRa (NR concentration 270 nM, RXRa partner concentration 90 nM)
Procedure, shortened: as §1

Sequence	PBM binding z-score [1]	PBM binding z-score [2]	PBM binding z-score [3]	PBM binding z-score [4]	PBM binding z-score [5]	PBM binding z-score [6]	PBM binding z-score [7]	PBM binding z-score [8]	PBM binding z-score [9]	PBM binding z-score [10]	PBM binding z-score [11]	PBM binding z-score [12]	PBM binding z-score [13]	PBM binding z-score [14]	PBM binding z-score [15]	PBM binding z-score [16]	PBM binding z-score [17]	PBM binding z-score [18]	PBM binding z-score [19]	PBM binding z-score [20]
CAAACTAGGACAAGGTCAAAGTCGGTTTGTGCCA	4.54	4.18	2.08	3.48	0.526	5.05	5.5	5.41	3.12	4.9	5.64	5.61	1.68	1.21	2.27	4.44	1.41	4.44	0.511	3.83
GGAACGAGGGCATTCGAGTTAATAGCATGGCGAT	1.38	1.05	-0.476	0.179	-0.759	1.58	1.18	0.939	0.26	1.09	3.25	2.26	-0.564	-0.5	0.00587	3.48	0.437	0.742	-0.33	1.8
ACTAGCAGGCCAAGTTGGGGTCACTCAAACAAAG	3.18	3.16	0.123	4.07	-0.00108	4.63	1.63	2.88	0.385	1.96	1.25	2.36	-0.0232	-0.538	2.25	5.29	1.2	5.79	-0.0777	3.14
TCTGGTAGATCAGCAGGTTAAGAAAGCTGGCCAA	-0.0813	-0.0843	-0.0573	0.308	-1.12	0.507	-0.637	1.06	1.81	1.12	0.973	-0.29	-0.344	-0.477	-0.534	-0.014	-0.669	0.363	-0.495	0.127
ACTATCAGTTGAGACGAGGGCAACCGATAGGTTG	0.189	0.0109	-0.515	-0.348	-0.0586	0.26	0.645	0.00158	0.149	-0.0981	-0.519	0.218	-0.42	-0.235	0.148	1.44	-0.0291	0.7	-0.128	0.903
CATACAGGGTTAGCTAGGCCAGAGTAGGGACGGC	0.0541	0.22	-0.431	-0.176	-0.302	0.689	0.625	0.647	-0.0439	0.397	-0.169	0.541	-0.056	-0.72	-0.367	-0.275	-0.684	0.13	-0.529	1.07
GCGTATAGGTAATACAAGGTGAAAGTCCGATTGT	1.84	2.57	0.196	0.896	-0.616	1.37	0.763	0.855	0.307	0.925	1.36	1.33	0.339	-0.802	0.129	0.699	-0.0902	1.12	0.521	0.576
CGAACTAGGTAATTGACAGGACAGTGAATAGTAA	-0.398	-0.336	0.0257	-0.434	-0.603	0.979	1.09	0.555	0.0511	0.213	5.41	4.17	0.954	0.672	0.615	-0.222	-0.131	-0.274	0.178	-0.185
CCTACTGGGCCATTCAGTGGTCATTGATCATATG	-0.271	-0.187	-0.281	-0.498	-0.602	0.355	0.304	0.661	-0.571	0.191	3.99	3.43	-0.19	-0.875	-0.524	-0.597	-0.649	-0.725	-0.259	0.368
ATATGTAGGTTAAGTGTCATTCAGGTTGGTTCGC	1.68	2.16	1.09	1.93	0.826	4.74	7.81	7.39	6.14	7.88	7.37	7.34	2.11	2.12	1.85	1.87	0.52	2.1	1.63	1.99
CAAACTAGGTCAAGAGGTCTAAGTCCGCTTCCCG	3.48	2.8	0.46	1.7	-0.0852	4.97	7.75	6.93	4.73	6.71	7.99	8.45	1.43	2.57	1.86	1.66	-0.00755	2.65	0.497	4.1
CCTATTAGTTGACCAGAAGGGCAACCGAAGCTCG	0.545	0.559	0.36	0.332	0.735	0.431	0.395	0.467	-0.116	0.177	0.319	0.518	-0.0786	0.481	1.64	0.463	0.906	0.452	2.07	1.61
CAAACTAAGTCAAAGGTCAAAGTCGAGCCAACCA	6.46	6.42	5.19	6.08	2.84	6.84	11.4	10.3	11.8	12.2	3.49	6.79	1.69	2.86	5.3	6.14	2.15	7.85	3.31	4.95
CGAACTAGGTCGTTGACAGGACAGTGAATAGTAA	0.598	0.178	-0.251	0.171	-0.626	1.98	2.2	2.02	0.441	1.44	5.75	5.01	0.86	0.354	0.203	0.234	-0.188	0.276	-0.436	1.18
